Measured values as given in the supplement of paper PMC11732987, “Enantioselective OTUD7B fragment discovery through chemoproteomics screening and high-throughput optimisation” (Communications Chemistry, 2025).

Key:
Experiment in all cases: log2 ratio of Biotin-Ahx-Ub-VS probe labelling (fragment/DMSO); higher = less target engagement (more negative = stronger competition), active = hit call of the paper (q ≤ 0.05, log2 ratio ≤ -1)
Settings in all cases: compound concentration: 200 uM; treatment time: 3 h
USP34 = USP34 (UniProt Q70CQ2)
USP34, sequence (Q70CQ2 whole entry, the tested form may be a part): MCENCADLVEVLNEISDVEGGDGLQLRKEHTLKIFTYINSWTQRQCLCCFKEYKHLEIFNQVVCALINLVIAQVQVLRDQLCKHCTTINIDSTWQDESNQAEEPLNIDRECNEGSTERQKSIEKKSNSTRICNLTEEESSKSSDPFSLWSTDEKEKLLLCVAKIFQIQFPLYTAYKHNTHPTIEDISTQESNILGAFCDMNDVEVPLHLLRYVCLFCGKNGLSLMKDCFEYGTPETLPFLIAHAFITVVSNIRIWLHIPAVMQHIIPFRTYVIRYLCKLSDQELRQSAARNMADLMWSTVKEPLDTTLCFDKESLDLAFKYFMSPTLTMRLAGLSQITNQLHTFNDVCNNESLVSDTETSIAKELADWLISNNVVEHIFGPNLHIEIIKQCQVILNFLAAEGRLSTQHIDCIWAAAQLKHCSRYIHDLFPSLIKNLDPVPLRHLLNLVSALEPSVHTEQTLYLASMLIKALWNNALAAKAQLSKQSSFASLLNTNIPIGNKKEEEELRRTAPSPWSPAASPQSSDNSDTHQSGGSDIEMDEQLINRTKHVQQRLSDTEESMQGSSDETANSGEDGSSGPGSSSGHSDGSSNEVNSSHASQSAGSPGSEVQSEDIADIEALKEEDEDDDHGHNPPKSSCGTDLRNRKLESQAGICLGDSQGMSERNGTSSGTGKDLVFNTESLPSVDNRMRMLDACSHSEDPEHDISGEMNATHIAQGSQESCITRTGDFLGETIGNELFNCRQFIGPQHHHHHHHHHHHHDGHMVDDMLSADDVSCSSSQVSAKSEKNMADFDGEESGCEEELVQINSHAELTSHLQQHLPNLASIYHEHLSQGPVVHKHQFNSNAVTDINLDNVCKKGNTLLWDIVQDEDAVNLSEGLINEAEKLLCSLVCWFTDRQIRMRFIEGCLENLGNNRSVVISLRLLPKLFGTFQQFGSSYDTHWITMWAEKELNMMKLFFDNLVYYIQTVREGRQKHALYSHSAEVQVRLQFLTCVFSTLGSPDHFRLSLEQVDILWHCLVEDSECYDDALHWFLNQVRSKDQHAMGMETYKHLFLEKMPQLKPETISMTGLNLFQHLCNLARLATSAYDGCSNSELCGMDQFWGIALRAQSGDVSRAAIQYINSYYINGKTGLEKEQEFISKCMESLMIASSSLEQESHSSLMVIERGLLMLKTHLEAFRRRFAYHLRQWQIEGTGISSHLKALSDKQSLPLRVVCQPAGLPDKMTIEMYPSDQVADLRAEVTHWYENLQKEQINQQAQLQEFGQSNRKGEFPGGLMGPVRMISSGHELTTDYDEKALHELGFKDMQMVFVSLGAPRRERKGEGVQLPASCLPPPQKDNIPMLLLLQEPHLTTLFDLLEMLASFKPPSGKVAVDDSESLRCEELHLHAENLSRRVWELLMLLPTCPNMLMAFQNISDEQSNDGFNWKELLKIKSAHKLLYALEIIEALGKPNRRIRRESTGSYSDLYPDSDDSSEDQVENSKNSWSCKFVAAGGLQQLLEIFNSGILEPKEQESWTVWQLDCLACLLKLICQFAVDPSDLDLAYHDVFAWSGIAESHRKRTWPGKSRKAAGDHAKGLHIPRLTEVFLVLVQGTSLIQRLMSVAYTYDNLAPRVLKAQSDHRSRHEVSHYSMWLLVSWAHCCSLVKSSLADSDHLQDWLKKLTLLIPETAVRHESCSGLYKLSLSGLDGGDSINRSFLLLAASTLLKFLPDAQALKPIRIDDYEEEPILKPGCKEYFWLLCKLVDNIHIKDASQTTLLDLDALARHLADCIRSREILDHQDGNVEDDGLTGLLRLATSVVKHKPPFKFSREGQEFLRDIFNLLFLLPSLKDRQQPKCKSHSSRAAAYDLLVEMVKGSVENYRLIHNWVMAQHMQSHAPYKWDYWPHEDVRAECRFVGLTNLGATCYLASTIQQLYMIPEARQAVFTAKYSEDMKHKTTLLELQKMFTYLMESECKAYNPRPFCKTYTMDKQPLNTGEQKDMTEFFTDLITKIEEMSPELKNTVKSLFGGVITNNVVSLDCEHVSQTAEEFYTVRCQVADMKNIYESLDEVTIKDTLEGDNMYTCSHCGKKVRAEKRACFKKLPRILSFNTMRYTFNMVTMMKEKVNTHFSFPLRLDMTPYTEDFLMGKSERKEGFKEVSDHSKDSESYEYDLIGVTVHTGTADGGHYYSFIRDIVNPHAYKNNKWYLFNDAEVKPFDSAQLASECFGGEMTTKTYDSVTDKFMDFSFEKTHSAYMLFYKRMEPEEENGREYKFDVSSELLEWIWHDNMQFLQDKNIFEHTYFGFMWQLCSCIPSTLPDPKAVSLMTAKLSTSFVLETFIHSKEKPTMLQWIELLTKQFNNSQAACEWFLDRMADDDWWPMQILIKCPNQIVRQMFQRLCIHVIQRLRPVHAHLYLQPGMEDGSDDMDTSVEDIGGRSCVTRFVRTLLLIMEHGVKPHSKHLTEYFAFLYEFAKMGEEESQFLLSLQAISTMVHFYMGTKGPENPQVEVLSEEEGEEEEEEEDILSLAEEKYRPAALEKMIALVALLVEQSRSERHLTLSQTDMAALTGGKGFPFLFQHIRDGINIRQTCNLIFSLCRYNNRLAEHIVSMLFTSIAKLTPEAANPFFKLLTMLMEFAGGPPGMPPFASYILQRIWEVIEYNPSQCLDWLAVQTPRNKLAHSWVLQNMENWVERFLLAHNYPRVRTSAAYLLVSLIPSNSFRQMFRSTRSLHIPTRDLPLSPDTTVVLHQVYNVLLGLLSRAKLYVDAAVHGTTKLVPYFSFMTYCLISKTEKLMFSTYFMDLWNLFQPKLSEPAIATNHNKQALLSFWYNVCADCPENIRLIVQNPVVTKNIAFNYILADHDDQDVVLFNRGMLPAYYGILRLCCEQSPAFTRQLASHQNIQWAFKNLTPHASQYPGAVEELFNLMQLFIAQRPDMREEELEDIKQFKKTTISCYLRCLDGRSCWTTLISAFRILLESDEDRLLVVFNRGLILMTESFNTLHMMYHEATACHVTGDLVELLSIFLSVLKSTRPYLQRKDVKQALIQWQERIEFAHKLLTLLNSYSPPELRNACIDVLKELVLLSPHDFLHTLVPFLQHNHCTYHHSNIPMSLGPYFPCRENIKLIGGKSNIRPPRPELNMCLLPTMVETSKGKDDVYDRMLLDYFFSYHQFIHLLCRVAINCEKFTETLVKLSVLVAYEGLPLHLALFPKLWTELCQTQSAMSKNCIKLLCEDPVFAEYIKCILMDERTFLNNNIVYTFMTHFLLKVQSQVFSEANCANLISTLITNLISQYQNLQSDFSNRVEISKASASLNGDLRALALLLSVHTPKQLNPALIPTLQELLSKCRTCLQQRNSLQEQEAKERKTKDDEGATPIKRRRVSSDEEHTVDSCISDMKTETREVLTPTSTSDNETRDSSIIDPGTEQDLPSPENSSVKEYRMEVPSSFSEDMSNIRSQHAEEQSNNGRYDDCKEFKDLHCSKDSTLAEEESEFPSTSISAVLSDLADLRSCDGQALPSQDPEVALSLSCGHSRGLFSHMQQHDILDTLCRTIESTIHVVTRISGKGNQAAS
Summary of the method: (§1)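 Each value is an average log2 ratio of fragment to vehicle, tested by unpaired t-test. The underlying Spectronaut label-free quantities were global-median-normalised, and only proteins with ≥2 unique peptides were included. Triplicate HEK293T lysate samples (495 µg) were exposed to fragment at 200 µM or vehicle for 3 h, then to Biotin-Ahx-Ub-VS at 0.5 µM final for 1 h, before NeutrAvidin enrichment of labelled DUBs, LysC and trypsin digestion, and diaPASEF LC-MS/MS.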

USP36 = target: T1, USP36 (UniProt Q9P275)
T1 sequence (whole entry): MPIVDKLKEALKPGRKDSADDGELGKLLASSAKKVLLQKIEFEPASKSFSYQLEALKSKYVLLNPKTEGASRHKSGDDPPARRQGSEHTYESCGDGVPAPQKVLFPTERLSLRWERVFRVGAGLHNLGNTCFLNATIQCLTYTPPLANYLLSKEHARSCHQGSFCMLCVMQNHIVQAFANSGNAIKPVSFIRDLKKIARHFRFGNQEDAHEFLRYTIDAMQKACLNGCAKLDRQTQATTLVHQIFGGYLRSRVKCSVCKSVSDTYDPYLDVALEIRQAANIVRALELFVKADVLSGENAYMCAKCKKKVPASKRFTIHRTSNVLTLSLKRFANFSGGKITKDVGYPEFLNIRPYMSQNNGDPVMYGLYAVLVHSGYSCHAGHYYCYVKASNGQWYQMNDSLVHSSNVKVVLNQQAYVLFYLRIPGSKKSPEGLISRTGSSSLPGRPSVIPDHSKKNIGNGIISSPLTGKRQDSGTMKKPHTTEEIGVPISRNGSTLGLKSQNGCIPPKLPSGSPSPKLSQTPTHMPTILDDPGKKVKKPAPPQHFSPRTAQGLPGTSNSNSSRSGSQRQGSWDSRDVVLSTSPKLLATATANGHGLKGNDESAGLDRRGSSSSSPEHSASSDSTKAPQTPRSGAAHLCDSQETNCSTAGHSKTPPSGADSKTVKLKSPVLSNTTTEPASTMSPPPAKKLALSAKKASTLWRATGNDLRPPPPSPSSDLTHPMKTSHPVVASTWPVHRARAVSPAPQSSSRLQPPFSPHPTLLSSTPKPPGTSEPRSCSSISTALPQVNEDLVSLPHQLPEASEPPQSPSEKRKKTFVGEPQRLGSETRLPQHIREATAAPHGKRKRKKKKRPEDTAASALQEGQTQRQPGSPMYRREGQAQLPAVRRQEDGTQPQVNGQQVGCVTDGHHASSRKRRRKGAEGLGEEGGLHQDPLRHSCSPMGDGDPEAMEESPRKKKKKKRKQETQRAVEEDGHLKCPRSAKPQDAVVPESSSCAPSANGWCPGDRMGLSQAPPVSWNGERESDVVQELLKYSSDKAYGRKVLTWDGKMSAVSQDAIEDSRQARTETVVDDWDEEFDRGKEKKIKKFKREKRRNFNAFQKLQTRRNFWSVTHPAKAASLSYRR
Summary of the method: as §1

USP38 = target: T2, USP38 (UniProt Q8NB14)
T2 sequence (whole entry): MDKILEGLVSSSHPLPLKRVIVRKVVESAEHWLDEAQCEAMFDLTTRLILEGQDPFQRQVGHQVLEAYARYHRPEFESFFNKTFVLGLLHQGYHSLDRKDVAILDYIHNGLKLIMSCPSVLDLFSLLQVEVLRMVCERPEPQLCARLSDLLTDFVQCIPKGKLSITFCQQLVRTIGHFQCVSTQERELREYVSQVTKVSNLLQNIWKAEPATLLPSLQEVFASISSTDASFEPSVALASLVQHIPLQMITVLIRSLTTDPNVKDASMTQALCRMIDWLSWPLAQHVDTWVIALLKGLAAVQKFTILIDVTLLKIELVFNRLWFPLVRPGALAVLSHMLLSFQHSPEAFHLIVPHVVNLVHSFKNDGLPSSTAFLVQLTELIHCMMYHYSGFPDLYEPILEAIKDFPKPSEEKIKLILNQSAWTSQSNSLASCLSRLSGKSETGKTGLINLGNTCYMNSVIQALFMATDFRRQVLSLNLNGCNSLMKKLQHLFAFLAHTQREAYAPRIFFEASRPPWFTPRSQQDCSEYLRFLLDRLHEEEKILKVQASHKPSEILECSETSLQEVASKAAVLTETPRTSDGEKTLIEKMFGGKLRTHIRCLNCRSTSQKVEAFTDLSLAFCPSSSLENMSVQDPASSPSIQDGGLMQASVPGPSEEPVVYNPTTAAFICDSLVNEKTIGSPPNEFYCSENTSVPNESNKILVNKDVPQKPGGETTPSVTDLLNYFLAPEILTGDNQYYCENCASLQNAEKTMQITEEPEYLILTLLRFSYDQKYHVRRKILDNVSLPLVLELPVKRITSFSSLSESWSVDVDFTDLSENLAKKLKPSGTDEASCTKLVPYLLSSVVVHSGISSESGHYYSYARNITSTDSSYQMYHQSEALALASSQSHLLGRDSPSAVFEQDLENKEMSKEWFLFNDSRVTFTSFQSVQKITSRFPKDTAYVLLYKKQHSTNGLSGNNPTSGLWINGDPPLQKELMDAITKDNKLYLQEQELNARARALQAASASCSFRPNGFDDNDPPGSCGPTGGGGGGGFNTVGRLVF
Summary of the method: as §1

USP39 = target: T3, USP39 (UniProt Q53GS9)
T3 sequence (whole entry): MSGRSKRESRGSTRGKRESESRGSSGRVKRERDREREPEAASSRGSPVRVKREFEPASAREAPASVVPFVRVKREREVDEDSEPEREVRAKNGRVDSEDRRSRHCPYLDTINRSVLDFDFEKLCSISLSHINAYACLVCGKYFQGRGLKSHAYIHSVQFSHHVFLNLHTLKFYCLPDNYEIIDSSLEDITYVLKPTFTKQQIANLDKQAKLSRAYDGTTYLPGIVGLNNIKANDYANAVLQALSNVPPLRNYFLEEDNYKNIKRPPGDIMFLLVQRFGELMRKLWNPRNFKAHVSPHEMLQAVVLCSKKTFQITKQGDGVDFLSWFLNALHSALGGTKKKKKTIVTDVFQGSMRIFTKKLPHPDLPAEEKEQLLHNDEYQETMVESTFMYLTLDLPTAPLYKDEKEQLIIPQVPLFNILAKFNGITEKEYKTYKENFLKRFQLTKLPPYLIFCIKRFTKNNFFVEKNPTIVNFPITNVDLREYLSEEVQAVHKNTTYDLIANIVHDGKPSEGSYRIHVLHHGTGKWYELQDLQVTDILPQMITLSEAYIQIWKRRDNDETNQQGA
Summary of the method: as §1

USP4 = target: T4, USP4 (UniProt Q13107)
T4 sequence (whole entry): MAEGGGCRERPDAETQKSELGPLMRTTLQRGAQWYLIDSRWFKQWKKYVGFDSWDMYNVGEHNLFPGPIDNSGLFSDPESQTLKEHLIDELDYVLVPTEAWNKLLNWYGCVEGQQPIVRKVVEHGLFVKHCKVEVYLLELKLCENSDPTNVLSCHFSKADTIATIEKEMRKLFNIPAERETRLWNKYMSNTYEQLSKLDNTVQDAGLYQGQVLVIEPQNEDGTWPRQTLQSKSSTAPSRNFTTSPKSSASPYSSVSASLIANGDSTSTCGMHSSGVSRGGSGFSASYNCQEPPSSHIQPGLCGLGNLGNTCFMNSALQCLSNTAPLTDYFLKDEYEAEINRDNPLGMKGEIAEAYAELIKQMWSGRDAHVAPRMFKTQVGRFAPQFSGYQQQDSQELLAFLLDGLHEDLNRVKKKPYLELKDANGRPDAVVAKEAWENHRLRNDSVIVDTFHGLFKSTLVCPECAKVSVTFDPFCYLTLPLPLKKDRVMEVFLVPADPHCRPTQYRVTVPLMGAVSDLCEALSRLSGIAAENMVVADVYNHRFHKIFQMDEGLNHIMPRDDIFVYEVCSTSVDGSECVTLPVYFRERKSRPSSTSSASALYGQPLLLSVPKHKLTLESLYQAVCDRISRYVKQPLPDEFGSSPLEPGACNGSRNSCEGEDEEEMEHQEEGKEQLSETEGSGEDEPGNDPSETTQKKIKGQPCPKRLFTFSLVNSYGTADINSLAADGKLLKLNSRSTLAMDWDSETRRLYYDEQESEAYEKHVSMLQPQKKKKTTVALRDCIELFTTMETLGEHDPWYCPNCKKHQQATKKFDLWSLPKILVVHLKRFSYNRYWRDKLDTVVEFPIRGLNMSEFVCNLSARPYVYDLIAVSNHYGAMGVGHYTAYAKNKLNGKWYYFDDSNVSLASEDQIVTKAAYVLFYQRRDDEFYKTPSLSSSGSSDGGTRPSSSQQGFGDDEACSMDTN
Summary of the method: as §1

Measured: log2 ratio of Biotin-Ahx-Ub-VS probe labelling

COc1cccc(CN(C)C(=O)CCl)c1
inactive: USP34 0.0183 | USP36 -0.187 | USP38 0.0437 | USP39 0.0189 | USP4 -0.4
